High-throughput results: PubChem, several laboratories
Rows were chosen to be rich in hits. Some 4.3% of all compounds tested hit in one or more screens of this group.
SMARCA2 activ = SMARCA2 function activation, primary screen. hit rate 1% among 370,000. activation, % at 9.1 µM. MG213 cells, MMTV-luciferase reporter, dexamethasone, overnight. AID 652017; in the data active = activation above about 7.8%;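 also: 0% = vehicle wells and 100% = reference activator wells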
Wnt bcat act = activators of Wnt/beta-catenin signaling; Wnt/beta-catenin reporter cell assay, activator, plate reader; activation, % at 9.35 µM; hit rate 1.2% among 300,000; in the data active = activation above about 30%, passing the limit was not always enough; inconclusive = no clear call, values can overlap the other calls;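 also: 0% = neutral control wells and 100% = positive control wells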
MLL AF4-AF9 inh = blocks AF4 peptide binding to human AF9 | P42568 | AID 651704 | AlphaScreen, biotin-AF4 peptide binding to FLAG-AF9 | hit rate 0.47% among 350,000 | inhibition, % at 10 µM;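 active = every replicate reaching a set inhibition limit, whatever the replicate mean, cut at about 25% in these data; inconclusive = mean inhibition reaches that limit but some replicates miss it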;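 also: 0% = plate neutral control median and 100% = total signal loss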
esBAF inh = inhibitors of esBAF chromatin remodeling in mouse ES cells; Bmi1-luciferase knock-in reporter, 24 h; 100% = twice the neutral-well signal; reporter increase, % at 12.5 µM; hit rate 2% among 350,000; in the data active = activation above about 40%; inconclusive = no clear call, values can overlap the other calls;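 also: 0% = median of the plate's neutral control wells and 100% = double that signal; a rise in the Bmi1 reporter signal indicates esBAF inhibition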
MITF TRPM1 HTS = MITF TRPM1 promoter activation in melanoma cells | hit rate 0.75% among 300,000 | SK-MEL-5 TRPM1-promoter luciferase, 24 h; % of positive control, neutral wells = 0 | activation, % at 12.5 µM;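 active = mean activation of at least 80% with every replicate also reaching 80%; inconclusive = mean reaches 80% but some replicate falls short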;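 also: 0% = neutral control wells and 100% = parthenolide positive control wells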
FGF22 binding = FGF22 (human) thermal shift binding. Q9HCT0. activity (Tm shift, normalised), % at 9.99 µM. AID 651658. hit rate 1.5% among 340,000. recombinant FGF22 thermal shift, SYPRO orange fluorescence; percent of sucrose octasulfate shift, DMSO zero;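 active = mean Tm shift, scaled 0 neutral to 100 positive control, at about 1.3% or above, every replicate too, limit read from the data; inconclusive = no clear call, values can overlap the other calls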
Target sequence (Q9HCT0 whole entry, looked up): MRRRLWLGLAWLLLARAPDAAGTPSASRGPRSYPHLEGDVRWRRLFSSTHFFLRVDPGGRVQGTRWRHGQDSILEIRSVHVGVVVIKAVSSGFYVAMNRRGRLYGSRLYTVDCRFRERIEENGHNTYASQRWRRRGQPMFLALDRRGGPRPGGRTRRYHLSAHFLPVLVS
Numbers without * were called inactive; ? = inconclusive; · = no result shown.

SMILES	SMARCA2 activ	Wnt bcat act	MLL AF4-AF9 inh	esBAF inh	MITF TRPM1 HTS	FGF22 binding
CC(=O)c1ccc(NC(=O)c2ccc3c(=O)n4c(nc3c2)CCCCC4)cc1	-1	0	0	15	-2	0
Cc1cc(/C=C2\NC(=S)N(C)C2=O)ccc1N1CCCC1	-1	53*	6	65*	50	0
O=C1N=C(N2CCCC2C(=O)O)S/C1=C\c1ccco1 (stereo unspecified)	-2	·	-6	·	-7	43*
CO[C@@H]1CN(C)C(=O)c2cc(NC(=O)C3CC3)ccc2OC[C@H](C)N(C(=O)NC(C)C)C[C@@H]1C	·	·	-2	-2	·	0
CC(C)NC(=O)N(C)C[C@H]1Oc2c(NC(=O)C3CCOCC3)cccc2C(=O)N([C@H](C)CO)C[C@H]1C	·	·	-5	6	·	0
CCOC(=O)c1c(NC(=O)CC2SC(N)=NC2=O)sc(C)c1C (stereo unspecified)	-2	-2	-10	·	-16	43*
COc1cccc(/C=N/NC(=O)CCCC(=O)Nc2ccc(Br)cc2)c1	-2	-2	·	·	4	·
CC1CCC(NC(=O)c2ccc(NC(=O)CC3SC(N4CCCC4)=NC3=O)cc2)CC1 (stereo unspecified)	5	28	-13	66*	76	0
O=C(OCc1nnc(-c2ccccc2)o1)c1ccccc1	-2	0	-4	11	23	43*
CCCNC(=O)CCCCn1c(=S)[nH]c2c([nH]c3ccc(OC)cc32)c1=O	1	-2	-2	·	-5	43*
O=c1c2ccccc2sc2ccc(NCCCN3CCOCC3)cc12	7	27	14	10	72	0
Cc1cc(C=C2C(=O)c3ccccc3C2=O)c(C)n1C	1	63*	·	-8	8	·
Cc1noc(C)c1NC(=O)N[C@@H]1CC[C@H](CC(=O)NCc2ccc(Cl)c(Cl)c2)O[C@@H]1CO	·	·	0	3	·	0
O=S(=O)(N[C@H]1CC[C@@H](CCn2cc(-c3cccc(F)c3)nn2)O[C@H]1CO)c1ccc(Cl)cc1	·	·	-1	9	·	0
CC(=O)N(C)C[C@@H]1[C@@H](c2ccc(-c3ccccc3F)cc2)[C@H](CO)N1C(C)=O	·	·	1	-3	·	0
N/C(CC(=O)Nc1ccc(F)c(Cl)c1)=N\OC(=O)c1cccs1	1	-1	0	·	·	0
S=C(c1ccc(-c2ccccc2Cl)o1)N1CCOCC1	·	·	·	31	76	·
COc1ccccc1OCCCOc1ccc([N+](=O)[O-])cc1Cl	6	-2	·	56*	·	·
O=C(Nc1ccccc1)Nc1cccc2nsnc12	5	40*	-5	·	35	0
C[C@H]1CN([C@@H](C)CO)C(=O)Cc2cc(NC(=O)c3ccncc3)ccc2O[C@@H]1CN(C)Cc1ccc(Cl)c(Cl)c1	·	·	1	2	·	0
COCC(=O)Nc1ccc2c(c1)OC[C@@H](C)N(C(C)=O)C[C@@H](C)[C@@H](OC)CN(C)C2=O	·	·	0	1	·	0
COc1ccc(Oc2nnc(C)c3ccccc23)cc1	0	42*	·	50*	89*	·
S=C(NCC1CCCO1)Nc1ccc(Cl)cc1Cl (stereo unspecified)	1	?	·	49*	10	·
Cc1nc(SCc2nc3ccc(Br)cc3[nH]2)c2oc3ccccc3c2n1	0	0	2	-4	15	0
CNc1cccc(-c2ccc(C(C)=O)s2)n1	3	-2	-11	53*	·	0
SMILES	SMARCA2 activ	Wnt bcat act	MLL AF4-AF9 inh	esBAF inh	MITF TRPM1 HTS	FGF22 binding
COc1ccc(NC(=O)Nc2ccc3c(c2)C(=O)N([C@H](C)CO)C[C@@H](C)[C@H](CN(C)C(=O)NC2CCCCC2)OCCCC[C@H](C)O3)cc1	·	·	2	6	·	15*
O=C(CSc1nnc(-c2cccc(Cl)c2)n1Cc1ccco1)Nc1ccc2c(c1)OCO2	-5	·	·	·	·	·
COc1ccc(-c2cc3ccc(OCC(C)=O)cc3oc2=O)cc1OC	6	23	-2	47*	92*	0
Cc1ccc(C(=O)Nc2ccc3c(c2)OCO3)cc1S(=O)(=O)N1CCCC1	0	·	·	79*	46	·
O=C(NCCc1c[nH]c2ccccc12)OCc1cn(Cc2c(F)cccc2F)nn1	1	·	·	·	·	·
C[C@@H]1CN([C@@H](C)CO)C(=O)c2cccc(NC(=O)c3nc4ccccc4s3)c2O[C@H]1CN(C)Cc1ccc(C(=O)Nc2ccccc2N)cc1	·	·	2	7	·	0
[O-]/[N+](=N\Nc1ccc(Cl)cc1)c1ccccc1	2	3	0	52*	75	0
COc1cccc(C#Cc2ccc([C@@H]3[C@@H](CO)N(C(=O)C4CCCC4)[C@H]3C#N)cc2)c1	·	·	-3	·	·	·
Cc1ccc2nc(SC(C)C(=O)N3CC(C)OC(C)C3)[nH]c2c1 (stereo unspecified)	-1	2	2	·	-15	43*
O=C1SC(c2ccccc2)=C/C1=C\N1CCCCC1	-2	-1	30*	14	-14	0
CC1(C)COC2(OC1)C(=O)N(CN1CCOCC1)c1ccccc12	1	·	-2	7	8	43*
Fc1ccc(-c2ncc3ccccn23)cc1	-1	11	-2	·	-9	0
CC(C)(C)c1ccccc1NC(=O)Cn1cnc2cc([N+](=O)[O-])ccc2c1=O	-3	-1	-1	-8	-1	43*
CNc1cc(-c2cc(OC)ccc2OC)ncn1	2	·	9	3	·	0
COc1cccc(NC(=O)Nc2ccc3c(c2)CCC3)c1	6	21	-1	?	65	0
COc1cccc(CN2CC3(C2)CN(C(=O)C2CC2)[C@H](CO)c2[nH]c4cc(OC)ccc4c23)c1	·	·	19	·	·	0
CSCc1ccc(C(=O)N2CCCC(Nc3ccc4c(c3)OCCO4)C2)o1 (stereo unspecified)	4	-1	0	4	6	0
CC(Cc1ccccc1)NC(=O)c1cc2ccccc2o1 (stereo unspecified)	2	29	-2	82*	67	0
C[C@@H]1CN([C@H](C)CO)C(=O)c2cc(-c3ccccc3)cnc2O[C@H]1CN(C)Cc1cccnc1	·	·	-4	6	·	0
Cc1cc(N2CCN(C)CC2)nc2ccc(NC(=S)NCCN3CCc4ccccc4C3)cc12	7.9*	-2	?	-10	-77	0
O=C(N/N=C/C=C/c1ccccc1)c1cccc(Br)c1	-2	-2	-37	5	10	1.4*
